PTHR1 agonist: qHTS for PTHR1 Agonists: Primary Screen; HEK293 GP2 PTHR1 cells, GloSensor cAMP luminescence, 1 h; Potency, µM (titrated, usually from 115 µM), without a hit: top-dose activation, most hits filed as activators; 0.075% of 410,000 active; AID 743266, 2014; note: potency is the fitted concentration of half-maximal effect; nearly all actives have a fitted effect of over 55% in size
Target sequence (Q03431 whole entry, looked up): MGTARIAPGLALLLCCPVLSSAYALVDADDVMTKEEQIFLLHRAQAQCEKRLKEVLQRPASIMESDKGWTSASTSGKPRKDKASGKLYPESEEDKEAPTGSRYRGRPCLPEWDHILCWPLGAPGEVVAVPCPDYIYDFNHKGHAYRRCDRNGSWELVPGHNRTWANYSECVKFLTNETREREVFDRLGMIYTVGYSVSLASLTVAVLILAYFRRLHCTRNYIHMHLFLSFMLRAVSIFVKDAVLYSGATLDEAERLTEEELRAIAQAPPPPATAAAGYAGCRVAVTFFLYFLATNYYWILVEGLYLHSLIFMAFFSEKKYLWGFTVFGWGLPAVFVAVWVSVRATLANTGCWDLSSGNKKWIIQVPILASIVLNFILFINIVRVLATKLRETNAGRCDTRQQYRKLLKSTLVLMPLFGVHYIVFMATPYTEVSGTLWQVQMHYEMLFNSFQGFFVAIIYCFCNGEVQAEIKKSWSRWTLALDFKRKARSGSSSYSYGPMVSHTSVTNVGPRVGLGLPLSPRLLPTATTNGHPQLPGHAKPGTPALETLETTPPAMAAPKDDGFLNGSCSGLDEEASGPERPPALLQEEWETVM
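HEK-293-derived GP2 cells expressing PTHR1 and a GloSensor cAMP reporter, 3,000/well, plated overnight, given luciferin plus IBMX (each 0.5 mM as added) for 1 h at 37 °C, then compound for 1 h at 37 °C. Luminescence was read after 15 min at room temperature.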
Mito fusion yeast: qHTS Assay for Small Molecule Inhibitors of Mitochondrial Division or Activators of Mitochondrial Fusion. S. cerevisiae fusion-defective mutant growth rescue, CellTiterGlo 48 h. Potency, µM (titrated, usually from 46.1 µM), for inactives: top-dose growth rescue (activation), usual class: activators. 0.23% of 320,000 active. AID 485298, 2010; note: potency is the fitted concentration of half-maximal effect; % of control where 0% means no effect; nearly all actives have a fitted effect of over 45% in size
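Growth-rescue viability read-out: after 48 h at the non-permissive 37C in glycerol/ethanol YPEG, yeast mitochondrial fusion mutants are measured by CellTiterGlo luminescence; compounds (23 nl pinned per well) restoring growth score as division inhibitors or fusion activators.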
Chronic BCR inh: qHTS Assay to Find Inhibitors of Chronic Active B-Cell Receptor Signaling; ABC-DLBCL IkBa-CBG/CBR reporter, luminescence ratio, 4 h; Potency, µM (doses to about 46.1 µM), without a hit: at the top dose activity change, negative = inhibition, hits mostly inhibitors; 0.05% of 340,000 active; AID 493014, 2011; active = well fitted inhibition curve with a large enough effect in the signal ratio, with a control signal flat, not every such curve was filed as active; inconclusive = small, poorly fitted or top-dose-only effect, or effect the other way, or a change in a side signal; the % refers to the signal ratio;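 note: potency is the fitted concentration of half-maximal effect; plate controls were basal doxycycline-induced cells for no effect and cells given 10 µM MG132 for full effect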
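TMD8 human ABC-DLBCL cells with doxycycline-inducible IκBα–green luciferase fusion and unfused red luciferase, in 0.5% FBS medium; compounds up to 46 uM, 4 h at 37C. Green/red luminescence ratio, filter-overlap corrected, fitted to concentration-response curves.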
IL2 activator: qHTS of IL-2 Activators; IL-2 activation reporter assay, cell-based qHTS; stimulated with anti-CD3/CD4/CD28 beads; in transgenic mouse T cells; AID 652025, 2013; 0.065% of 360,000 active; activation, % (series mostly up to about 46 µM); in the data active = activation above about 50%; inconclusive = mostly about 30% to 49%; note: 0% is about no effect
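Using fluorescent plate cytometry, EGFP and DsRed are detected in transgenic mouse T cells stimulated 18 h at 37 degrees C with antibody-coated beads after 60 min compound pretreatment.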
BRCA1 expr up: qHTS Assay to Identify Small Molecule Activators of BRCA1 Expression. MCF7-BRCA1-FFLuc reporter, luminescence, 48 h; response scale: scaled: vehicle 0%, 10 µM genistein 100%. 1.1% of 380,000 active. AID 624202, 2012. Potency, µM (series often up to 46.1 µM), without a hit: at the highest dose activation, actives largely listed as activators; note: potency is the fitted concentration of half-maximal effect; nearly all actives have a fitted effect of over 80% in size
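Activators of BRCA1 expression were detected as increased firefly luciferase luminescence in engineered MCF7 cells after 48 h compound incubation. Signals were scaled to genistein 10 microM as full activation.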
TCR activator: Activators of T cell receptors: qHTS campaign. primary human leukocytes, anti-CD3, IL-2 HTRF, 48 h. Potency, µM (top dose mostly 9.22 µM), without a hit: at the highest dose activation of IL-2 secretion, usual class: activators. 330,000 tested, under 10 active; note: % of control where 0% means no effect
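1) Mix primary human leukocytes, a-CD3 beads and compound. 2) Incubate 48 hr. 3) Add HTRF IL-2 reagents (a-IL-2-K, a-IL-2-d2).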
Numbers without * were called inactive; i = inactive; ? = inconclusive; · = no result shown; ! = not confirmed by another sample; [ ] = remark or other dose. Hits are enriched below; roughly 1.3% of the tested compounds scored in any of these assays. Unless noted, calls come from the whole dose curve; as a rule, active = well fitted curve in the direction sought with a large enough effect; inconclusive = small, poorly fitted or top-dose-only effect, or another doubt; inactive = no such curve, though single readings can be large; an effect the other way counts as inactive or inconclusive.

SMILES	PTHR1 agonist	Mito fusion yeast	Chronic BCR inh	IL2 activator	BRCA1 expr up	TCR activator
CN(CCC#N)C(=S)NC(=O)c1ccc(S(=O)(=O)N2CCOCC2)cc1	-14%	10%	-2%	-1	3%	4%
CC#CCCCC(=O)Nc1ccccc1C(=O)O	i	-2%	-3%	-2	11µM*	1%
CCC(=O)Nc1ccc(NC(=O)c2ccco2)cc1	-57%[57.5 µM]	-1%	0%	-2	2.5µM*	3%
NCCCN(Cc1ccc(Cl)cc1)c1ccc(Br)cn1	·	·	·	·	-26%	·
CCN(CC(=O)Nc1ccc2c(c1)OCCO2)C(=O)c1cc(Cl)nc2ccccc12	-44%	0%	0%	2	-16%	-1%
O=C(Nc1ccccc1)c1ccc(-c2ccccc2C(F)(F)F)o1	-26%	?	?	1	5%	-5%
Cn1c(SCC(=O)c2ccccc2)nnc1-c1cccs1	-28%	10%	-10%	0	10µM*	4%
Clc1ccc(OCc2nnc(-c3ccccc3Br)o2)c(Cl)c1	-13%[57.5 µM]	-1%	?	1	3.2µM*	2%
Cc1ccc(NC(=O)CSCC(=O)NCc2ccco2)cc1	-4%	-3%	1%	0	1%	3%
c1cncc(CSc2ccc(-c3ccc4c(c3)OCO4)nn2)c1	-31%	1%	?	0	5.6µM*	0%
Cc1ccc(S(=O)(=O)NC(=O)NC2=NC(C)(C)N(c3ccc(Cl)c(Cl)c3)C(N)=N2)cc1	-22%	·	·	-1	-9%	·
Cc1cc(F)ccc1C(O)c1ncc(-c2ccccc2C(F)(F)F)[nH]1 (stereo not drawn)	-10%	·	·	-1	11%	·
Cc1nc(Nc2ccccc2)sc1C(=O)c1ccccc1	i	19%	?	-2	10µM*	-7%
COc1ccc(-c2nc3ccc(NC(=O)COC(C)=O)cc3c(=O)n2Cc2ccccc2)cc1COc1ccc(NC(C)=O)cc1	·	·	·	·	-4%	·
CCOc1ccc(N(CC(=O)NCCSCc2ccccc2Cl)S(C)(=O)=O)cc1	-24%	4%	0%	-1	-4%	-1%
COc1ccc2nc(N3CCC(C)CC3)c(C#N)cc2c1	-22%	18%	?	-1	11µM*	1%
COc1cc(NC(=O)Cn2nc(C(F)(F)F)c3c2CCC3)cc(OC)c1OC	-70%	·	·	·	-28%	·
COc1cc(OC)cc(C(=O)NC(C)CNc2ccc(Cl)cc2[N+](=O)[O-])c1 (stereo not drawn)	-6%	-15%	?	-1	-20%	-1%
O=c1oc(-c2cccs2)nc2sc3c(c12)CCCC3	i	0%	?	-1	13%	2%
O=Cc1ccc(N2N=C(c3ccccc3)CC2c2ccccc2)cc1 (stereo not drawn)	i	8.9µM*	3%	-4	2%	-10%
CC(C)c1ccc2[nH]c3nc(SCC(=O)N4CCOCC4)nnc3c2c1	-14%	-2%	1%	-4	11µM*	2%
Nc1ccccc1C#Cc1ccccc1	-50%	1%	8%	2	11µM*	7%
Cc1cc(Cl)ccc1OCc1nnc(-c2ccccc2C)o1	-33%	0%	7%	0	10µM*	4%
CCCCSc1nnc2n(-c3ccc(OC)cc3)c(=O)c3c4c(sc3n12)COC(C(C)C)C4 (stereo not drawn)	-9%	·	·	·	·	·
CCOC(=O)c1ccc(-c2ccc(/C=C(\C#N)C(=O)NCc3cccs3)o2)cc1	-26%	-6%	-2%	61*	12%	-9%[46.1 µM]
SMILES	PTHR1 agonist	Mito fusion yeast	Chronic BCR inh	IL2 activator	BRCA1 expr up	TCR activator
O=C(Nc1ccccc1Cl)c1ccc2nccnc2c1	-43%	1%	?	0	5µM*	-7%
O=C(Nc1c(C(=O)N2CCN(c3ccccc3F)CC2)oc2ccccc12)c1ccc(Br)o1	i	·	·	·	·	·
Cc1cc(C)c(C#N)c(SCC(=O)Nc2ccc3c(c2)OCO3)n1	-12%	0%	-17%	-2	11µM*	3%
O=C(/C=C/c1ccc(O)cc1)c1ccc(O)cc1O	-29%	16µM*!	?	0	-22%	1%
Cc1ccc2c(C(=O)CNc3nccs3)c[nH]c2c1	·	·	·	·	-26%	·
Cc1ccsc1/C=N/n1cnc2sc(C)c(C)c2c1=O	-15%	3%	0%	0	11µM*	-2%
Cn1c(=O)cc(OCCCC(=O)Nc2cccc(Cl)c2)c2ccccc21	-68%	·	·	0	-15%	·
CC(=O)C1C(=O)CC(C)(O)C(C(C)=O)C1c1ccccc1 (stereo not drawn)	-12%	-2%	4%	-1	-2%	-3%
O=C(Cn1nnc(-c2ccccc2)n1)Nc1ccc2c(c1)OCO2	-1%	0%	-7%	-5	-2%	-7%
O=c1cc(-c2ccco2)oc2ccc(Cl)cc12	i	-1%	?	-2	68%	-36%
CC(C)(C)C(=O)Nc1cccc(-c2nnc(-c3cccc(NC(=O)C(C)(C)C)c3)o2)c1	-14%[57.5 µM]	0%	11%	1	-1%	2%[46.1 µM]
O=C(NCCN1CCOCC1)c1sc2cc(Cl)ccc2c1Cl	i	-1%	3%	7	?	1%
CC(C)NC(=O)c1ccc(-c2ccccc2C(F)(F)F)o1	-16%[57.5 µM]	13%	?	2	11µM*	0%
c1ccc(CCSc2ncnc3nc[nH]c23)cc1	i	18µM*	?	-1	3.2µM*	0%[46.1 µM]
CCOC(=O)C1=NN(c2ccc(Cl)cc2)C(=O)C1	-37%	-14%	?	-2	4µM*	-7%
CCN(CC)/[N+]([O-])=N/Oc1ccc([N+](=O)[O-])cc1[N+](=O)[O-]	·	·	·	·	-1%	·
Cc1ccc(SCC(=O)NCCSC(C)(C)C)cc1	-9%	-3%	-2%	-2	8.9µM*	-4%
